# About 1,000 (0.32%) of roughly 310,000 compounds were called active. These entries were drawn from the full list. Potency and affinity values are given separately. Values without a mark were called inactive. The rule behind the calls is not given here.
# Experiment: PhoP regulon inhibitors, Salmonella typhi PhoP promoter GFP reporter, confirmatory (AID 1850);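 note: 0% = induced wells with vehicle and 100% = uninduced wells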
# Conditions: fluorescence, 4 h, at 50 µM, hits give high values
row,Compound,inhibition
1,Cc1ccc(NS(=O)(=O)c2ccc3c(c2)NC(=O)CCS3)c(Br)c1,1.1%
2,NC(=O)/C=C/C(=O)Nc1ccc(Cl)cc1,5%
3,O=C(/C=C/c1ccc(F)cc1)NC(=S)NC1CCCCC1,2.79%
4,O=C(/C=C/c1ccccc1)NC(=S)NNC(=O)c1cccnc1,4.06%
5,CC(/C=C/c1ccccc1)=N/NC(=O)c1cnccn1,1.54%
6,COc1ccc(/C=C/C(=O)NC(=S)NNC(=O)c2cc(OC)c(OC)c(OC)c2)cc1,4.25%
7,CC(C)NC(=S)NC(=O)/C=C/c1ccc(F)cc1,-3.22%
8,COc1ccc(/C=C/C(=O)NC(=S)NNC(=O)c2cccnc2)cc1,-4.83%
9,NC(=O)c1nsc(C(=O)N(c2ccc3c(c2)OCO3)C(C(=O)NCC2CCCO2)c2ccc(F)cc2)c1N (stereo not given),6.99%
10,CSCCC(NS(=O)(=O)c1cc(C(=O)O)ccc1Cl)C(=O)O (stereo not given),-1.99%
11,C=CCNC(=O)c1oc2ccc(S(=O)(=O)N3CCCCC3)cc2c1C,0.5%
12,CCN(CC)CCCNC(=O)C1CCN(c2ncnc3c2sc2cccc(F)c23)CC1,3.1%
13,COc1ccc(Nc2nc(NN)nc(Nc3ccc(OC)cc3)n2)cc1,-3.28%
14,COc1c2n(C)ccc3c-2n(c(=O)c1=O)c1ccccc31,17.2%
15,O=S(=O)(NCCSc1ccc(Cl)cc1)c1ccc2c(c1)OCCO2,-8.59%
16,COc1cc(Cl)ccc1OCc1cc(C(=O)N2CCCCCCC2)no1,-27.8%
17,CC1(c2nnc(-c3ccc(F)cc3)o2)CC(c2ccc([N+](=O)[O-])cc2)=NO1 (stereo not given),3.35%
18,Fc1ccc(CNCCc2c[nH]c3ccccc23)cc1,11.8%
19,COc1cc(CNCCCCO)ccc1OCc1ccccc1F,-5.61%
20,CCNCc1ccc(OCc2ccccc2F)c(OC)c1,-10.1%

row,Compound,inhibition
1,COc1cccc(CNCCc2c[nH]c3ccccc23)c1OCc1ccc(F)cc1,-6.02%
2,Cc1cccnc1NC(=O)CCc1nnc2ccc(N3CCC4(CC3)OCCO4)nn12,3.16%
3,Oc1ccc2ccccc2c1CNc1ccc(Br)cn1,-4.93%
4,CC(C)c1nn(-c2cc(C(F)(F)F)ccn2)c(=O)o1,1.48%
5,CCOC(=O)c1cccc(NC(=O)c2cc(C)nn2-c2ccccc2)c1,8.61%
6,O=C(C[n+]1cc(-c2ccccc2)n2c1CCC2)Nc1nc(-c2ccccc2)cs1,-3.98%
7,Cc1cccc(C)c1NC(=O)C[n+]1cc(-c2ccccc2)n2c1CCC2,-8.77%
8,Cc1ccc(NC(=O)C[n+]2cc(-c3ccccc3)n3c2CCC3)c(C)c1,19.1%
9,Cc1ccc(-c2c[n+](CC(=O)Nc3ccccc3C)c3n2CCC3)cc1,5.92%
10,Cc1ccc(NC(=O)C[n+]2cc(-c3ccccc3)n3c2CCC3)cc1,10%
11,Cc1ccc(NC(=O)C[n+]2cc(-c3ccc(C)cc3)n3c2CCC3)cc1,14.9%
12,O=C(C[n+]1cc(-c2ccc(Cl)cc2)n2c1CCC2)Nc1nc(-c2ccc(F)cc2)cs1,-19%
13,Cc1ccccc1NC(=O)C[n+]1cc(-c2ccccc2)n2c1CCC2,-9.34%
14,Cc1ccc(C(=O)CSc2nc(C)cc(C)c2C(N)=O)cc1,12.8%
15,Cc1ccc(C(=O)N2N=C(c3cccc(NS(C)(=O)=O)c3)CC2c2cccs2)cc1 (stereo not given),-10.1%
16,Cc1ccc(Cl)cc1NC(=O)C(=O)N/N=C/c1ccc2c(c1)OCO2,-4.53%
17,COc1cccc(/C=C/C(=O)NCc2ccc(S(N)(=O)=O)cc2)c1,-0.15%
18,CCOC(=O)c1c(NC(=O)Cn2ccsc2=N)sc(C)c1C,14.8%
19,Cc1ccc(CSc2nnc(-c3ccncc3)n2C)cc1,-10.9%
20,O=C(NC1CCCCCC1)c1ccc(Br)o1,-0.61%

row,Compound,inhibition
1,Cc1cc(NC(=O)CCC(=O)N(CC(=O)NC2CCCC2)c2ccc(Cl)c(Cl)c2)no1,14.6%
2,Cc1cccc(C(=O)NCC(=O)OCC(=O)NC2CCCCCCC2)c1,0.27%
3,Cc1ccc(-c2c[n+](CC(=O)Nc3c(C)cccc3C)c3n2CCC3)cc1,-24.6%
4,O=C(C[n+]1cc(-c2ccc(F)cc2)n2c1CCC2)Nc1nc(-c2ccccc2)cs1,0.35%
5,O=C(C[n+]1cc(-c2ccc(F)cc2)n2c1CCC2)Nc1nc(-c2ccc(F)cc2)cs1,-2.82%
6,Cc1ccc(-c2c[n+](CC(=O)Nc3nc(-c4ccc(F)cc4)cs3)c3n2CCC3)cc1,-3.86%
7,CCOC(=O)C(C)c1ccc2cc(OC)ccc2c1 (stereo not given),-2.05%
8,Cc1cc(C)c2c(c1)/C(=N/NC(=O)c1cc(C)oc1C)CCC2,-3.06%
9,CN(C)c1ccnc2sc3c(SCc4ccc(Cl)cc4)ncnc3c12,-7.49%
10,CC(C)n1c(SCc2ccc(Cl)cc2)nc2c1c(=O)[nH]c(=O)n2C,-4.82%
11,CN(C)CCN(C(=O)c1ccc(S(=O)(=O)N2CCCC2)cc1)c1nc2ccc(Br)cc2s1,0.55%
12,O=C(CC1NCCc2ccccc21)Nc1ccccc1 (stereo not given),7.99%
13,O=C(CC1NCCc2ccccc21)Nc1ccc(Cl)cc1 (stereo not given),8.21%
14,Cc1cc(NCCO)nc(N2CCOCC2)n1,4.73%
15,Cc1c(Br)cc(C(=O)O)c(C)c1C,7.99%
16,COc1cc(C(=O)Nc2ccc(C)cc2C(NCC(=O)NN)c2ccccc2)cc(OC)c1OC (stereo not given),-8.05%
17,O=c1cc(-c2ccccc2)cc(-c2ccccc2)n1CCO,6.95%
18,Nn1c(-c2ccccc2)cc(-c2ccccc2)cc1=O,-2.08%
19,CN(C)c1ccc(/C=[N+](\[O-])C2N(c3ccccc3)C(=S)SC2(C)C)cc1 (stereo not given),-5.4%
20,COc1cc(C2c3c(oc4ccccc4c3=O)C(=O)N2CCN2CCOCC2)cc(OC)c1OC (stereo not given),-13.4%

# — PubChem BioAssay AID1850 (Southern Research Specialized Biocontainment Screening …, 2009)
